FMDV antiviral – blocks foot and mouth disease virus. FMDV antiviral cell-based qHTS. 1.2% of 410,000 active. Potency, µM (titrated, usually from 57.9 µM), inactives show top-dose activity change, negative = inhibition, actives largely listed as inhibitors; calls by dose curve; tested in HEK293T cells; note: read-out not given here; potency is the fitted concentration of half-maximal effect; nearly all actives have a fitted effect of over 45% in size
AmpC no deterg – blocks E. coli AmpC beta-lactamase in detergent-free assay | P00811 | AmpC nitrocefin hydrolysis, absorbance 480 nm, 0.0001% Triton | Potency, µM (highest dose often 57.1 µM), for the others: at the highest dose activity change, negative = inhibition, actives largely listed as inhibitors | 0.52% of 330,000 active;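 note: potency is the fitted concentration of half-maximal effect; plate controls were no compound for no effect and no enzyme for full effect; nearly all actives have a fitted effect of over 20% in size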
Target sequence (P00811 whole entry, looked up): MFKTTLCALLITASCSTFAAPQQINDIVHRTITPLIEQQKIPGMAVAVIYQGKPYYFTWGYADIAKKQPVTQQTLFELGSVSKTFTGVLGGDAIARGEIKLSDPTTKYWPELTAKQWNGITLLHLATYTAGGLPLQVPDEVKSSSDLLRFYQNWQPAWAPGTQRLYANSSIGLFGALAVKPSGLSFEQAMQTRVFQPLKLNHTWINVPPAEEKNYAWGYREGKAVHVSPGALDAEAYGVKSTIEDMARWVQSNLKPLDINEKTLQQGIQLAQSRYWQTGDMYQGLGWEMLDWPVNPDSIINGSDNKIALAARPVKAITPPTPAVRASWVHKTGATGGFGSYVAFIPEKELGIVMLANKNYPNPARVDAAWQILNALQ
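20 mM phosphate pH 7.0 + 0.01% (detergent screen) or 0.0001% Triton X-100; 5.3 nM AmpC reagent; cpd preinc 15 min RT; nitrocefin (800 uM stock) to start; A480 q20 s × 4 min; Activity was normalised to no-enzyme and no-compound control wells.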
HCMV antiviral – inhibitors of human cytomegalovirus; 4.5% of 410,000 active; AID 1259415; HFF cells, HCMV-luciferase reporter, 72 h; hits give low values; activity change, negative = inhibition, % at 57.5 µM; in the data active = activity change below about -60%; inconclusive = no clear call, values can overlap the other calls; inactive = above about -39%
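HFF cells seeded 16 h at 37C, treated with compounds, infected with luciferase-reporter HCMV at MOI 1 PFU/cell; luciferase read at 72 h post infection, normalized to buffer-only and Salinomycin controls.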
AmpC detergent – AmpC beta-lactamase inhibition with detergent present; 0.041% of 370,000 active; AmpC hydrolysis of nitrocefin, absorbance 480 nm, 0.01% Triton; Potency, µM (doses to about 114 µM), inactives show at the top dose activity change, negative = inhibition, hits mostly inhibitors; AID 485294;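 note: potency is the fitted concentration of half-maximal effect; 0% = no-compound wells and -100% = no-enzyme wells; nearly all actives have a fitted effect of over 25% in size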
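20 mM phosphate pH 7.0 + 0.01% (detergent screen) or 0.0001% Triton X-100; 5.3 nM AmpC reagent; cpd preinc 15 min RT; nitrocefin (800 uM stock) to start; A480 q20 s × 4 min; Activity was normalised to no-enzyme and no-compound control wells.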
HCV inh – HCV inhibition; Huh7.5.1 HCVcc-Cre infection, luciferase reporter, 44 h; Potency, µM (series often up to 41.8 µM), inactives show at the highest dose activity change, negative = inhibition, hits mostly inhibitors; 3.4% of 340,000 active; note: potency is the fitted concentration of half-maximal effect
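Infectious HCV cell culture screen: compound-treated cells (1,000/well, pre-plated 4 h) are infected with HCVcc-Cre at roughly 0.5 moi and grown 44 h. Infection is quantified by luciferase signal after 15 min substrate incubation at room temperature.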
* marks the source's active call; other numbers are inactive results; ? = inconclusive; / = not tested or not shown; + = active, no number; ! = not confirmed by another sample. Rows were chosen to be rich in hits. Some 7.3% of all compounds tested hit in one or more screens of this group. Unless noted, calls come from the whole dose curve; as a rule, active = well fitted curve in the direction sought with a large enough effect; inconclusive = small, poorly fitted or top-dose-only effect, or another doubt; inactive = no such curve, though single readings can be large; an effect the other way counts as inactive or inconclusive. Unless noted, % is set by controls: 0 for no effect and ±100 for the full control effect.

SMILES | FMDV antiviral | AmpC no deterg | HCMV antiviral | AmpC detergent | HCV inh
CCOC(=O)N1CCC(NC(=O)c2ccc(N3CCC4(CC3)OCCO4)c([N+](=O)[O-])c2)CC1 | 25.1µM* | 68.5% | -27.8 | -3.9% | -3.9%
CC1(C)CC(=O)C(C=NCCN2CCN(CCc3ccccc3)CC2)=C(O)C1 | -16.2% | 4.8% | 30.8 | ? | 11.2µM*
NC(=O)C(c1ccc(Cl)cc1)c1ccc(Sc2ccc(Cl)cc2)nn1 (stereo not given) | ? | -4.3% | -89.1* | -8.7% | ?
Nc1nc(CN2CCN(c3ccccc3F)CC2)nc(Nc2ccccc2)n1 | ? | -18.2% | 23.8 | -14.1% | 6.6%
Cc1cccc(-n2c(/C=C/c3ccccn3)nc3ccccc3c2=O)c1 | ? | -15.2% | -101.0* | 1.9% | ?
O=C(CCN1C(=O)/C(=C/c2ccc3c(c2)OCO3)SC1=S)Nc1ccccc1 | 7.8% | -1.2% | 16.9 | 1.3% | 1.3%
O=C1CC2(CCN(C(=O)c3cccc(F)c3)CC2)Oc2ccccc21 | 1.0% | -4.6% | -15.6 | ? | -5.8%
COc1cc(CN2CCC(C(=O)N3CCN(c4ccccc4F)CC3)CC2)ccc1O | -20.5% | 23.7% | -21.1 | ? | 22.4µM*
CCO[C@H]1c2c(ccc3ccc(=O)oc23)OC(C)(C)[C@H]1O | 1.4% | -12.8% | 13.3 | / | 40.5%
O=C(CNC(=O)c1ccc(S(=O)(=O)N2CCCC2)cc1)N/N=C/c1c(Cl)cccc1Cl | ? | -17.0% | -71.6* | -2.3% | ?
CCC(c1nnnn1-c1c(C)cccc1C)N1CCN(C/C=C/c2ccccc2)CC1 (stereo not given) | -15.0% | / | -67.7* | / | /
COc1ccc(/C=C/C(=O)c2ccc(O)cc2)cc1 | 36.3% | -41.7% | 36.5 | -4.6% | 10.5%
CCCn1c2c(c(O)c(C(=O)Nc3ccccc3)c1=O)CCCC2 | 5.6% | -9.2% | 36.9 | -14.9% | 10µM*
CCN(c1ccc(OC)cc1)S(=O)(=O)c1nnc(NC(=O)c2ccccc2C)s1 | 2.0% | / | 6.5 | 1.0% | /
COc1ccc(OCCNc2cc(Cl)ccc2[N+](=O)[O-])cc1 | / | -40.3% | -65.3* | -6.1% | ?
COc1cccc(-c2ccc(NC(=O)C3CCCN(CCCn4cccn4)C3)cc2)c1 (stereo not given) | 35.5µM* | -23.0% | -28.6 | 3.1% | ?
O=C(CSc1nnc(COc2ccc(Cl)cc2)o1)N1c2ccccc2CCc2ccccc21 | 0.0% | -11.3% | -15.6 | -8.6% | 10µM*
COc1cc(/C=C/c2cc[n+](C)cc2)ccc1OCC(=O)Nc1ccc(Cl)c(Cl)c1 | -16.2% | 94.0% | -91.2* | 1.7% | -0.9%
Cc1cccc(N2CCN(C(=O)c3ccc4c(c3)c(C)c(C)n4C)CC2C)c1 (stereo not given) | 0.5% | 46.0% | +! | -2.1% | ?
CSCCC(NC(=O)c1ccccc1)C(=O)NNC(=O)c1ccccc1 (stereo not given) | 1.7% | -30.2% | -61.9* | / | 2.8%
CC1CCc2nn(CC(=O)NC3CCCC(C)C3C)cc2C1 (stereo not given) | -7.5% | 1µM* | -31.1 | -8.3% | ?
COc1cc(/C=N/NC(=O)c2ccccc2)ccc1O | 30.8% | -29.0% | 1.8 | -3.2% | 3.0%
COc1ccc(/C=C2\SC(=O)N(CCCC(=O)Nc3ccc(C(=O)O)cc3)C2=O)cc1 | 3.98µM* | / | -100.8* | / | /
Cc1ccccc1-c1nc(N2CCNCC2)c2ccccc2n1 | -0.6% | / | / | / | /
CN(C)c1nc2cc3c(cc2cc1CN(CC1CCCO1)C(=O)c1cccc(F)c1)OCO3 (stereo not given) | 4.8% | / | / | / | /
SMILES | FMDV antiviral | AmpC no deterg | HCMV antiviral | AmpC detergent | HCV inh
CCCc1ncc(CN2CCC(C(=O)Nc3cccc(-c4cscn4)c3)CC2)cn1 | -27.4% | 42.8% | -25.3 | ? | 11.2µM*
COc1ccc(N2CCN(c3ncnc4c3cnn4-c3ccc(C)c(Cl)c3)CC2)cc1 | -1.1% | / | -38.6 | 5.9% | /
Cc1ccc(C)c(CN2C(=O)C(O)(c3c[nH]c4ccccc34)c3ccccc32)c1 (stereo not given) | -15.7% | / | -30.0 | -2.7% | /
COc1ccc(Cl)cc1NC(=O)c1cc2c(s1)-c1ccccc1OC2 | -12.1% | / | -12.5 | 30.2% | /
CC(=O)c1ccc(S(=O)(=O)N2CCn3cccc3C2c2ccccc2F)cc1 (stereo not given) | -15.2% | / | 2.7 | 3.1% | /
CC1(C)C=Cc2cc(-c3coc4cc(O)cc(O)c4c3=O)cc(O)c2O1 | 24.2% | / | -60.6* | / | 11.2µM*
